Data on 24 compounds can be found in PubChem BioAssay (EPA / NIEHS).

Values joined by “and” are separate entries in the source; they are usually repeats but may differ in a detail not shown here. Equal values may be shown once. More than one record can exist for a structure, and the calls need not agree. Active and inactive are the calls of the source. Rule for the calls: active = hit-call score of the fitted dose curve at least 0.9, where 1 is the maximum; inactive = score below 0.9.

The nature of this experiment: CCTE_Shafer_MEA_dev_per_burst_interspike_interval: CCTE's Neural Network Formation Assay for Burst Interspike Interval, Shafer Lab (AID 2284044).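 For AC50: potency for a decrease of within-burst interspike interval below DMSO level.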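 Note: mean spike spacing inside bursts as AUC over recordings on days 5 7 9 12.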 The protocol: CCTE_Shafer_MEA_dev assay is conducted using Axion Biosystems 48 well microelectrode array (MEA) plates and Maestro recording system. Each well of the MEA plate contains a grid of 16 microelectrodes embedded in the culture surface. Electrically active cells, such as neurons, can be cultured over the electrodes, and electrical activity in these cells can be recorded extracellularly. The spontaneous firing of neurons is captured from each electrode on a microsecond timescale providing both temporally and spatially precise data. […] The CCTE_Shafer_MEA_dev assay uses primary cultures of rat cortical neurons. Recordings are made on days post-plating 5, 7, 9 and 12. As these cultures mature over time, neural networks develop functional activity and form cohesive networks in which electrical activity can be highly coordinated. CCTE_Shafer_MEA_dev_per_burst_interspike_interval is 1 of 19 assay components of the CCTE_Shafer_MEA_dev assay. It measures the average time interval between spikes (action potential firings) within a single-electrode burst (temporally-clustered group of spikes) during a recording in a microelectrode array (MEA) using Axion Biosystems Maestro 768 channel amplifier with the AxIS adaptive spike detector. The mean inter-spike interval within bursts is averaged across the actively bursting electrodes to report a well-mean value. To collapse across multiple recordings made on days post-plating 5, 7, 9 and 12, the trapezoidal area-under-the-curve of the component is calculated.Data from the assay component CCTE_Shafer_MEA_dev_per_burst_interspike_interval was analyzed into 1 assay endpoint. This assay endpoint, CCTE_Shafer_MEA_dev_per_burst_interspike_interval, was analyzed in the negative analysis fitting direction relative to DMSO as the negative control and baseline of activity. Using a type of functional reporter, gain or loss-of-signal activity can be used to understand electrical activity.
On the day prior to culture, each well was coated thoroughly with 150 uL of 0.05% polyethyleneimine (PEI, Sigma Cat P3143) in 50 mM HEPES (Sigma Cat H7523) at a pH of 8. The plate was incubated at 37C for one hour. PEI was rinsed out with 500 uL of sterile water three times. Plates were stored at 4C until the day of culture. This culture was plated at a seeding density of 1.5 x 10^5 cells/well on a 48-well MEA plate, prepared as described above. Cells were administered via a 25 uL media/laminin ([…]; Sigma Cat L2020-1MG) drop directly onto the microelectrode array, as adding the cells with the laminin results in better attachment than pre-coating with laminin. After 2 hours, an additional 475 uL of cortical media was added and the cells returned to the incubator. Exposure starts at day 0 of plating and is continued over twelve days of network development until the experiment is terminated. Cells are fed with fresh medium on DIV 5 and 9, following the recordings on those days. The entire volume of media in the well is exchanged and any vehicle or compound treatment is renewed. Complete details are found in OP-NHEERL/ISTD/SBB/TJS/2015-03-r0 (available on request, email shafer.tim@epa.gov). Measurement of the electrical activity is non-invasive, and recordings can be made from the same plate over multiple different days of the culture. In cortical neurons, this allows for the measurement of extracellular action potentials over the period during which networks form in the MEA plate.
With `O=C1C2CC=CCC2C(=O)N1SC(Cl)(Cl)Cl` (stereo unspecified), the compound was called inactive and the AC50 (commonly the concentration at which the activity in the assay is half-maximal) is 16.2 µM (active).

As for `CC(C)=CC1C(C(=O)OCc2coc(Cc3ccccc3)c2)C1(C)C` (stereo unspecified), the call was inactive.

For `C=C(C)CN(CC)c1c([N+](=O)[O-])cc(C(F)(F)F)cc1[N+](=O)[O-]`, the AC50 is 22.1 µM (active).

With `CCNC(=O)NC(=O)C(C#N)=NOC`, the compound was called inactive.

Regarding `CCOP(=O)(OCC)Oc1nc(Cl)c(Cl)cc1Cl`, the compound was classed as inactive.

As for `CO/N=C(/C1=NOCCO1)c1ccccc1Oc1ncnc(Oc2ccccc2Cl)c1F`, the AC50 was 2.28 µM (active) and 518 nM (active).

Take `CCCN(CC)CC1COC2(CCC(C(C)(C)C)CC2)O1` (stereo unspecified): the AC50 is 0.234 µM (active).

As to `O=C(Nc1ccccc1-c1ccc(Cl)cc1)c1cccnc1Cl`, the AC50 is 5.35 µM (active) and the call was inactive.

With `CNC(=O)Oc1cccc2ccccc12`, the outcome was inactive.

`COP(=S)(OC)SCn1nnc2ccccc2c1=O`: the compound was called inactive.

In the case of `CCN(CC)c1nc(C)cc(OP(=S)(OC)OC)n1`, the compound was called inactive.

On to `COC(=O)N(C(=O)N1CO[C@@]2(C(=O)OC)Cc3cc(Cl)ccc3C2=N1)c1ccc(OC(F)(F)F)cc1`, for which the outcome was inactive.

Consider `CCOC(=O)C(C)OC(=O)c1cc(Oc2ccc(C(F)(F)F)cc2Cl)ccc1[N+](=O)[O-]` (stereo unspecified), for which the outcome was inactive.

As to `CS(=O)(=O)c1cc(C(F)(F)F)ccc1C(=O)c1cnoc1C1CC1`, the call was inactive.

Consider `CC(C)(C)C(=O)C(Oc1ccc(Cl)cc1)n1cncn1` (stereo unspecified), for which the outcome was inactive.

Take `N#CN=C1SCCN1Cc1ccc(Cl)nc1`: the outcome was inactive.

Consider `COP(=O)(OC)O/C(C)=C/C(=O)N(C)C`, for which the call was inactive.

As for `Cc1c(COC(=O)[C@@H]2[C@H](/C=C(\Cl)C(F)(F)F)C2(C)C)cccc1-c1ccccc1`, the AC50 was 3.23 µM (active) and 3.43 µM (active).

On to `CC1(C)C(C(=O)OC(C#N)c2cccc(Oc3ccccc3)c2)C1(C)C` (stereo unspecified), for which the AC50 is 18.5 µM (active).

In the case of `CC1(C)C(C=C(Cl)Cl)C1C(=O)OC(C#N)c1cccc(Oc2ccccc2)c1` (stereo unspecified), the compound was called inactive.

For `CS(=O)(=O)c1ccc(C(=O)C2C(=O)CCCC2=O)c([N+](=O)[O-])c1`, the call was inactive.

`CCSC(=O)N1CCCCCC1`: the call was inactive.

With `COP(=S)(OC)Oc1ccc([N+](=O)[O-])c(C)c1`, the call was inactive.

Regarding `CN/C(=N\[N+](=O)[O-])NCc1cnc(Cl)s1`, the call was inactive.
